This is a sample that favours compounds with a hit; in the whole collection about 5.7% have one here.
KB-3-1 cytotox = kills parental KB-3-1 adenocarcinoma cells; KB-3-1 viability, CellTiter-Glo ATP luminescence, 72 h; Potency, µM (highest dose often 46.1 µM), usual class: cytotoxic; hit rate 1.4% among 400,000; AID 1347075; further: nearly all actives have a fitted effect of over 60% in size
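KB-3-1 cells, DMEM (no phenol red) + 10% FBS; compound by pin transfer, 72 h, 37 °C. Readout: CellTiter-Glo luminescence after 10 min. Data normalized, curve-fitted.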
KB-V1 MDR tox = KB-V1 MDR subline cytotoxicity; KB-V1 MDR cells viability, CellTiter-Glo, 72 h; Potency, µM (doses to about 46.1 µM), hits mostly cytotoxic; hit rate 3.4% among 400,000; further: nearly all actives have a fitted effect of over 60% in size
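Potencies derive from concentration-effect curves fitted to normalized luminescence (CellTiter-Glo) of KB-V1 cells treated for 72 h at 37 degrees C in phenol-red-free DMEM containing 10% FBS.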
HT1080 IDH1KD tx = HT-1080 IDH1 knockdown cell toxicity (counter line) | AID 686971 | HT-1080 IDH1 knockdown viability, ATP luminescence, 48 h | hit rate 2% among 360,000 | Potency, µM (top dose mostly 46.1 µM), for the others: at the top dose activity, negative = toxicity, most hits filed as cytotoxic;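 further: 0% = DMSO wells and -100% = cell-free medium wells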
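% activity derives from luminescence (CellTiter-Glo), normalised to DMSO and no-cell wells. HT-1080-IDH1KD cells, 750/well, had 48 h compound exposure at 37 °C.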
HT1080NT lethal = kills 2HG-producing HT-1080-NT fibrosarcoma cells; HT-1080-NT fibrosarcoma viability, CellTiter-Glo ATP luminescence, 48 h; Potency, µM (highest dose often 46.1 µM), without a hit: at the highest dose activity, negative = less viability, hits mostly cytotoxic; hit rate 1.6% among 360,000; AID 686970;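 further: NT is the 2HG producing partner of a matched IDH1 knockdown line; 0% = DMSO-treated cells and -100% = media-only wells without cells; nearly all actives have a fitted effect of over 55% in size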
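Compounds were tested in concentration-response format on HT-1080-NT cells for 48 hours at 37 degrees C. Cell viability came from CellTiter-Glo luminescence; curves were classified by r2, response magnitude and activity.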
* = called active by the depositor; i = inactive; ? = inconclusive; . = no result shown; ! = a repeat was not active; [ ] = another dose, or the depositor's remark. The call rests on the fitted dose curve; in most records, active means well fitted curve in the direction sought with a large enough effect; inconclusive means small, poorly fitted or top-dose-only effect, or another doubt; inactive means no such curve, though single readings can be large; an effect the other way counts as inactive or inconclusive. Unless noted, on the % scale 0 is the no-effect control and ±100 the full control effect; potency means the concentration at half of the fitted maximal effect.

SMILES	KB-3-1 cytotox	KB-V1 MDR tox	HT1080 IDH1KD tx	HT1080NT lethal
COc1ccc(-c2cn3c(C)c(C(=O)NCCN4CCOCC4)sc3n2)cc1	i	12µM*	0%	1%
CC1=Nc2ccccc2N=C(NC(=O)CSc2nnnn2-c2ccccc2)C1c1ccccc1 (configuration not stated)	i	13µM*	1%[9.24 µM]	-14%
CC(=O)c1c(C)[nH]c(C(=O)OCC(=O)NCc2cccs2)c1C	?	13µM*	-27%	-5%
COc1ccc(C2=Nn3c(nnc3-c3ccccc3OC)SC2)cc1OC	0.013µM*	1.2µM*!	?	0.46µM*
CCNC(=S)N/N=C/c1ccc(OCC(=O)Nc2ccc(C)cc2)cc1	i	?	10µM*	5.6µM*
CCc1ccc2[nH]c(=O)c(CN(Cc3ccccc3OC)Cc3nnnn3Cc3ccco3)cc2c1	21µM*	?	?	?
Cc1cccc(NC(=O)c2cccc(N3CCCS3(=O)=O)c2)c1	i	i	.	.
CC(C)(C)C1CCC(OCC(O)CN2CCN(Cc3ccccc3)CC2)CC1 (configuration not stated)	i	i	-13%	-22%
CC1(c2ccc(O)cc2)NC(=O)N(c2ccccc2)N1 (configuration not stated)	i	i	10µM*	5.8µM*
COc1ccc(C(=O)NCC(c2cccs2)S(=O)(=O)c2ccc(F)c(C)c2)cc1 (configuration not stated)	i	i	.	.
COc1ccc2nc(NC(=O)C3CCCN3S(=O)(=O)c3ccc(C)cc3)sc2c1 (configuration not stated)	i	18µM*	-1%[9.24 µM]	-10%
O=C(NCCNc1ccc([N+](=O)[O-])cc1C(F)(F)F)c1ccccc1	i	16µM*	-10%	1%
CCOc1ccccc1NC(=O)c1nc(S(=O)(=O)Cc2cccc(C)c2)ncc1Cl	5.2µM*!	?	-4%	1%
Cc1ccsc1/C=N\Nc1cn[nH]c(=O)c1Cl	4.6µM*	2.6µM*	-1%	9%
Cc1ccc(Oc2ccccc2NC(=O)CSCC(=O)Nc2cc(C)on2)cc1	?	4.6µM*	?	?
COc1ccc(C)cc1S(=O)(=O)N(C)CC(=O)NC1CCCC1	i	12µM*	0%	0%
CCCC(=O)Nc1nnc(S(=O)(=O)N(C)Cc2ccc(Cl)cc2)s1	i	i	.	.
CCOC(=O)NCc1ccc(S(=O)(=O)Nc2ccccc2C)cc1	i	23µM*	0%	-5%
Cc1ccc(CNC(=O)N2CCN(c3ccc(C)cc3)CC2)cc1	i	i	-1%	0%
O=C(NCCCc1cnc[nH]1)NCCCN(Cc1ccc(Cl)cc1)c1ccc(Br)cn1	i	i	.	.
CC(C)(C)c1ccc(C(=O)N2CCC2(C)C(=O)Nc2ccc3[nH]ncc3c2)cc1 (configuration not stated)	i	i	?	-8%
Cc1ccc2nnc(Cl)n2n1	i	i	9%	7%
COc1ccccc1NC(=O)c1ccccc1C(=O)Nc1ccccc1OC	i	i	-3%	-5%
CCN(CC(=O)Nc1cccc(OC)c1)C(=O)c1cccc(S(=O)(=O)N2CCc3ccccc32)c1	?	18µM*	2%	0%
Fc1ccc(CN2CCCCCCC2)cc1	i	i	-2%	-3%
SMILES	KB-3-1 cytotox	KB-V1 MDR tox	HT1080 IDH1KD tx	HT1080NT lethal
Cc1ccc(-c2nnc(SCC(=O)N/N=C/c3ccccc3C(=O)O)n2-c2ccc(C)cc2)cc1	i	i	-2%	2%
NC(N)=NS(=O)(=O)c1ccc(N/C=C/C(=O)c2ccc(Cl)c(Cl)c2)cc1	i	i	10%	1%
O=C(NCCc1nc2ccccc2n1Cc1c(F)cccc1Cl)c1ccco1	i	i	.	.
COc1cc(/C=N/Nc2ccccc2)ccc1O	i	i	21µM*	?
COc1ccc(C2=C(C)C(=O)N(Cc3ccc(C(=O)NCc4cccc(C)c4)cc3)S2(=O)=O)cc1	i	i	.	.
COc1cc2c(cc1OC)C(COc1ccc([N+](=O)[O-])cc1)N(C(C)=O)CC2 (configuration not stated)	16µM*	?	-20%	?
Cc1c(C)n(Cc2ccccc2)c2ccc(C(=O)OCCCN(C)C)cc12	?	?	13µM*	15µM*
Cc1ccc(C)c(NS(=O)(=O)c2ccc3c(c2)n(C)c(=O)n3C)c1	i	i	.	.
Cn1c(SCC(=O)c2ccc(F)cc2)nnc1-c1ccccc1N	i	i	1%	-1%
COc1cccc(CC2(CO)CCCN(Cc3cc4ccccc4[nH]3)C2)c1 (configuration not stated)	i	i	23µM*	?
CCOC(=O)[C@]12CCCC=C1N(Cc1ccco1)C(=O)[C@H](CC(=O)NCCCCc1ccccc1)C2	?	15µM*	?	-21%
Cc1ccc(-c2cc3nc(-c4ccccc4)cc(C(F)(F)F)n3n2)cc1	i	i	.	.
NC(=O)c1c(NC(=O)c2cccs2)sc2c1CCCCCC2	i	?	-4%[9.24 µM]	?
Cc1cc(N2CCN(C)CC2)nc2ccc(NC(=O)CCC(=O)N3CCN(c4ccc([N+](=O)[O-])cc4)CC3)cc12	i	i	16µM*	21µM*
CCCNC(=O)c1cccc(S(=O)(=O)N2CC3(C)CC2CC(C)(C)C3)c1 (configuration not stated)	i	2.1µM*	-13%	-8%
C=CS(=O)(=O)N(Cc1ccccc1Br)[C@H](CO)CC(C)C	23µM*!	?	-20%	-12%
OC(CNCC1CCCO1)Cn1c2ccccc2c2ccccc21 (configuration not stated)	i	i	?	?
COc1cc(-c2noc(C)c2C#Cc2nccn2C)cc(OC)c1OC	9.2µM*!	4.6µM*!	?	?
O=C(CSc1nc2cc3ccccc3cc2[nH]1)Nc1ccc(F)cc1	i	16µM*!	?	?
COCn1c(-c2cccc(Br)c2)nc2ccccc21	i	18µM*	?	?
Cn1c(=O)n(C)c2cc(NC(=O)COc3ccccc3)ccc21	i	i	-1%	0%
O=S(Cc1ccc(Br)cc1)Cc1nnc(SCc2c(F)cccc2Cl)n1-c1ccccc1 (configuration not stated)	?	2.3µM*	-24%	-5%
CCOC(=O)c1c(-c2ccccc2)oc2cc(CN(C)C)c(O)c(CN(C)C)c12	?	?	11µM*	?
Cc1ccc2oc(-c3cccc(NC(=O)COc4ccc(Cl)cc4)c3C)nc2c1	i	i	.	.
Cn1cccc1C(C(=O)NC1CCCCC1)N(C(=O)Cc1cccs1)C1CC1 (configuration not stated)	i	6.5µM*	-9%	-4%

Compound activity (PubChem)
